A short description of assay [1]: qHTS assay to identify small molecule inhibitors of chordoma cells - UCH-1 (AID 1259355). Further: nearly all actives have a fitted effect of over 55% in size. An outline of the steps:
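A 48hr growth-inhibition format: each drug tested at 15 concentrations together with added auranofin, camptothecin, doxorubicin, rubitecan and topotecan, with cell viability quantified as CellTiter-Glo luminescence.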

A short description of assay [2]: qHTS assay to identify small molecule inhibitors of chordoma cells - UCH-2 (AID 1259356). Further: series mostly up to about 46 µM. A general note: qHTS replaces the single test concentration by a dilution series.
Assay [3] in a line: P-glycoprotein substrates identified in KB-8-5-11 adenocarcinoma cell line, qHTS therapeutic library screen (AID 1346987). Further: nearly all actives have a fitted effect of over 65% in size. Further: potency means the concentration at half of the fitted maximal effect. To be noted: outcome: dose series up to 44.5 µM unless noted. Put shortly: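 Compounds are pinned in dose-response onto KB-8-5-11 cells (500 cells/well, colchicine-free medium) and left 72 h at 37 degree C. CellTiter-Glo luminescence then yields AC50 values.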

Results filed as inconclusive are left out. Activity calls are given as the source filed them. The call rests on the fitted dose curve; in most records, active means well fitted curve in the direction sought with a large enough effect; inconclusive means small, poorly fitted or top-dose-only effect, or another doubt; inactive means no such curve, though single readings can be large; an effect the other way counts as inactive or inconclusive. *1 amine or outer side, *2 acyl side, *3 side chain or, on linkers, in order; H or OH if unused. Where a SMILES comes first, the peptide text is derived from it. Bridges are numbered along the chain shown (N, C = ends). [ ]: non-standard residue; d: D form. The star is where a group is joined. X5 = NC1=N[C@@H]([C@H](N[*:1])C(=O)[*:2])C[C@H](O)N1; ΔAla(Z-3-ureido) = NC(=O)N/C=C(\N)C(=O)O; β3hOrn = NCCC[C@H](N)CC(=O)*; Dap = NC[C@H](N)C(=O)O

Take `CC(=O)Nc1c(I)c(C(=O)N[C@H]2C(O)O[C@H](CO)[C@@H](O)[C@@H]2O)c(I)c(N(C)C(C)=O)c1I` (stereo partly drawn): the Potency entry in assay [1], in assay [2] and in assay [3] was “inactive” throughout.

Consider `CC(C)(C)CC(C)(C)c1ccc(OCCO)cc1`, for which the Potency entry in assay [1] and in assay [2] was “inactive” each time. Moreover, the Potency in assay [3] is 13 µM (active).

With `NC[C@H]1O[C@H](O[C@H]2[C@H](O)[C@@H](O[C@H]3O[C@H](CO)[C@@H](O)[C@H](N)[C@H]3O)[C@H](N)C[C@@H]2N)[C@H](O)[C@@H](O)[C@@H]1O`, the Potency entry in assay [1], in assay [2] and in assay [3] was “inactive” in each case.

Take `CNCC(=O)N[C@@H](CCCN=C(N)N)C(=O)N[C@H](C(=O)N[C@@H](Cc1ccc(O)cc1)C(=O)N[C@H](C(=O)N[C@@H](Cc1cnc[nH]1)C(=O)N1CCC[C@H]1C(=O)N[C@@H](C)C(=O)O)C(C)C)C(C)C`: the Potency result in assay [1], in assay [2] and in assay [3] was “inactive” each time.

As to `CCC(=O)OC(OP(=O)(CCCCc1ccccc1)CC(=O)N1C[C@H](C2CCCCC2)C[C@H]1C(=O)O)C(C)C` (stereo partly drawn), the Potency entry in assay [1], in assay [2] and in assay [3] was “inactive” each time.

On to `O=P(O)(O)O`, for which the Potency entry in assay [1], in assay [2] and in assay [3] was “inactive” throughout.

In the case of `O=C(O)c1cc(N=Nc2ccc(O)c(C(=O)O)c2)ccc1O`, the Potency result in assay [1], in assay [2] and in assay [3] was “inactive” throughout.

In the case of `NCCC[C@H](N)CC(=O)N[C@H]1CNC(=O)[C@H]([C@H]2C[C@H](O)NC(N)=N2)NC(=O)/C(=C/NC(N)=O)NC(=O)[C@H](CO)NC(=O)[C@H](CO)NC1=O` (β3hOrn-[Dap]SS[ΔAla(Z-3-ureido)][X5]; lactam 1-C), the Potency entry in assay [1], in assay [2] and in assay [3] was “inactive” throughout.

With `CCCCC(CC)CCC(CC(C)C)OS(=O)(=O)O` (stereo not drawn), the Potency result in assay [1], in assay [2] and in assay [3] was “inactive” throughout.

Turning to `O=C1[O][Bi][O]c2ccccc21`, the Potency entry in assay [1], in assay [2] and in assay [3] was “inactive” each time.

With `CN1CCCC(CN2c3ccccc3Sc3ccccc32)C1` (stereo not drawn), the Potency result in assay [1], in assay [2] and in assay [3] was “inactive” in each case.

In the case of `CC(/C=C/C=C(\C)C(=O)O[C@@H]1O[C@H](CO[C@@H]2O[C@H](CO)[C@@H](O)[C@H](O)[C@H]2O)[C@@H](O)[C@H](O)[C@H]1O)=C\C=C\C=C(C)\C=C\C=C(/C)C(=O)O[C@@H]1O[C@H](CO[C@@H]2O[C@H](CO)[C@@H](O)[C@H](O)[C@H]2O)[C@@H](O)[C@H](O)[C@H]1O`, the Potency entry in assay [1], in assay [2] and in assay [3] was “inactive” in each case.

For the compound `COc1ccc(-c2noc(CC(=O)O)c2-c2ccc(OC)cc2)cc1`, the Potency result in assay [1], in assay [2] and in assay [3] was “inactive” each time.

On to `O=P(O)(O)OC[C@H](O)CO`, for which the Potency entry in assay [1], in assay [2] and in assay [3] was “inactive” throughout.

For the compound `O=P(O)(O)OP(=O)(O)O`, the Potency entry in assay [1], in assay [2] and in assay [3] was “inactive” each time.

As to `C[C@H](NCCc1ccc(O)cc1)[C@H](O)c1ccc(O)cc1`, the Potency entry in assay [1], in assay [2] and in assay [3] was “inactive” in each case.

The values are drawn from PubChem BioAssay (NCATS).
